36 molecules from the supplement of paper PMC10127200 can be followed below.

Counter-ions that a name gives are not always drawn.

This experiment has as its system DU145. In words: Euclidean distance of Cell Painting phenotypic profile (signed KS, 77 features) to DMSO centroid (dimensionless distance); 5 or 10 uM (library dependent); higher = stronger phenotypic change vs DMSO (phenoactivity). Conditions: 48 h. In a few lines: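 Stained cells were imaged confocally at 20X with 9 fields per well, after 48 h of exposure to library compounds at 10 or 5 uM (set by library; 0.1% DMSO final). The cells were five cancer lines and a healthy fibroblast line. From the images, Harmony extracted 77 features, each expressed as a signed Kolmogorov-Smirnov statistic relative to same-plate vehicle wells. Phenoactivity is measured as Euclidean distance to the median vehicle profile, using plate-position-corrected, correlation-weighted profiles averaged across replicates at the top dose.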
Regarding `COc1c(C)c2c(c(O)c1C/C=C(\C)CCC(=O)OCCN1CCOCC1)C(=O)OC2` [Mycophenolate Mofetil], the Euclidean distance is 2.11.
With `C[C@@H]1C[C@H]2[C@@H]3C[C@H](F)C4=CC(=O)C=C[C@]4(C)[C@@]3(F)[C@@H](O)C[C@]2(C)[C@@]1(O)C(=O)CO` [Flumethasone] the figure was 2.17; with `CN(C)Cc1cccc(N=C(c2ccccc2)c2c(O)[nH]c3cc(C(=O)N(C)C)ccc23)c1`, 1.08; with `NC(=O)c1ncn([C@@H]2O[C@H](CO)[C@@H](O)[C@H]2O)c1N` [Acadesine], 0.856.
With `CCN(CC)CCOC(=O)C(c1ccccc1)c1ccccc1` [Adiphenine HCl] the figure was 0.633; with `c1ccc(C2CN3CCSC3=N2)cc1` (single isomer, unassigned; (-)) [(-)-Tetramisole], 0.518; with `NCCCCCC(=O)O`, 2.26.
For `NC(=O)[C@@H]1CSSCCC(=O)N[C@@H](CCCCN=C(N)N)C(=O)NCC(=O)N[C@@H](CC(=O)O)C(=O)N[C@@H](Cc2c[nH]c3ccccc23)C(=O)N2CCC[C@H]2C(=O)N1` [Eptifibatide Acetate], the Euclidean distance worked out at 0.993.
As for `C[C@@H]1CN(CC(=O)Nc2ccc3c(c2)Cc2cccc(-c4cc(=O)cc(N5CCOCC5)o4)c2S3)C[C@H](C)O1`, the Euclidean distance was found to be 1.41.
For `N=c1ccn2c(n1)O[C@H]1[C@H](O)[C@@H](CO)O[C@H]12` [Cyclocytidine HCl] the value was 2.45; for `CC(C)[C@H](O)C(=O)N[C@@H](C)C(=O)N[C@@H]1C(=O)N(C)CCc2ccccc21`, 1.12; for `Cc1ccc2c(=O)c3cccc(CC(=O)O)c3oc2c1C` [DMXAA (Vadimezan)], 1.14.
For `CCc1c(C(=O)NCCc2ccc(N3CCCCC3)cc2)[nH]c2ccc(Cl)cc12` the value was 1.01; for `CC(C)C[C@@H](C(=O)N[C@H](C(=O)OC1CCCC1)c1ccccc1)[C@H](O)C(=O)NO` [Tosedostat (CHR2797)], 0.893; for `C=CCn1c(=O)c2cnc(Nc3ccc(N4CCN(C)CC4)cc3)nc2n1-c1cccc(C(C)(C)O)n1`, 2.52.
With `Cc1cc(NC(=O)Nc2ccc(N(C)C)cc2)c2cc(F)cc(F)c2n1` the figure was 0.704; with `COc1ccc2cc(C(=O)O)ccc2c1` [6-Methoxy-2-naphthoic acid], 0.683.
`CCCCOc1c(C(=O)c2c(F)cc(C)cc2F)c[nH]c2nncc1-2` came in with an Euclidean distance of 1.61.
For `O=C(NOCC(O)CO)c1cc(Br)c(F)c(F)c1Nc1ccc(I)cc1F` (stereo unspecified) the value was 1.78.
For `CCOC(=O)[C@H](CCc1ccccc1)N[C@H]1CCCN2CCC[C@@H](C(=O)O)N2C1=O` [Cilazapril Monohydrate] the value was 0.828; for `CCC(=O)O[C@]1(C(=O)CCl)[C@@H](C)C[C@H]2[C@@H]3CCC4=CC(=O)C=C[C@]4(C)[C@@]3(F)[C@@H](O)C[C@@]21C` [Clobetasol propionate], 2.55.
For `Clc1ccc(C2(c3ccc(-c4cn[nH]c4)cc3)CCNCC2)cc1` the value was 3.8; for `COc1cc(NS(=O)(=O)c2ccc(N)cc2)nc(OC)n1` [Sulphadimethoxine], 1.61; for `Nc1cccc(-c2cc3c(Oc4cccc(O)c4)ncnc3[nH]2)c1`, 1.62.
The molecule `C=CCc1cc(OC)c(O)c(C(=O)NCCO)c1` [Alibendol] yielded an Euclidean distance of 0.743.
For `NS(=O)(=O)c1cc2c(cc1Cl)NCNS2(=O)=O` [Hydrochlorothiazide] the value was 1.44; for `CCCc1nc2c(C)cc(-c3nc4ccccc4n3C)cc2n1Cc1ccc(-c2ccccc2C(=O)O)cc1` [Telmisartan], 1.03.
With `CCCNC(=O)Nc1ccc(Oc2ncnc3cc(OC)c(OC)cc23)cc1Cl` the figure was 0.916; with `COc1cc(Nc2nc3ccccc3nc2NS(=O)(=O)c2ccc(NC(=O)c3ccc(C)c(OC)c3)cc2)cc(OC)c1`, 1.17.
With `C[C@@]1(c2cc(-c3cncnc3)c(F)cc2F)CCSC(N)=N1` the figure was 1.06.
The molecule `CCCCCCCCCCCCc1ccc(S(=O)(=O)Nc2nncs2)cc1` registered an Euclidean distance of 0.932.
For `Cc1ccc(-n2nc(C(C)(C)C)cc2NC(=O)Nc2ccc(OCCN3CCOCC3)c3ccccc23)cc1` [BIRB 796 (Doramapimod)] the value was 1.2.
For `O=S(=O)(NCCNC/C=C/c1ccc(Br)cc1)c1cccc2cnccc12` the value was 2.19; for `CCOC(=O)CCNc1cc(N2CCc3ccccc3CC2)nc(-c2ccccn2)n1`, 2.35; for `NC(=O)Nc1cc(-c2cccc(F)c2)sc1C(=O)N[C@H]1CCCNC1`, 3.87.
As to `CNC(=O)CN(CCN(CCN(CC(=O)[O-])CC(=O)NC)CC(=O)[O-])CC(=O)[O-].[Gd+3]` [Gadodiamide], the Euclidean distance amounted to 1.5.
